Hits are enriched below; roughly 11% of the tested compounds scored in any of these assays.
PNC inhibitor = inhibitors of perinucleolar compartment assembly; PC3M PTB-GFP, PNC prevalence imaging, 16 h; stronger effect = lower value; activity change (PNC), negative = inhibition, % at 10 µM; hit rate 3.1% among 140,000; AID 2417;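 active means readout at or below -70, meaning at least 70% loss of cells showing the perinucleolar compartment, a nuclear body marking cancer cells; inconclusive means readout between -30 and a set limit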;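 further: plate controls were DMSO wells for no effect and camptothecin positive control wells for full effect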
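Read-out is percentage of cells bearing a perinucleolar compartment, from automated 20x imaging of fixed, Hoechst-stained PC3M PTB-GFP cells. Cells were seeded 4 h, then exposed 16 h to compound (23 nl of library stock) in duplicate plates.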
HTT aggregate = reduces HttQ103-GFP aggregates in PC12 cells | hit rate 1.1% among 220,000 | AID 1688 | PC12 HttQ103-GFP aggregates, Acumen cytometry, 40 h | Potency, µM (top dose mostly 46.1 µM), for inactives: top-dose activity change, negative = inhibition, most hits filed as inhibitors; active means well fitted curve in the direction sought with a large enough effect; inconclusive means small, poorly fitted or top-dose-only effect, or another doubt; inactive means no such curve, though single readings can be large; an effect the other way counts as inactive or inconclusive; further: potency means the concentration at half of the fitted maximal effect; on the % scale 0 is the no-effect control and ±100 the full control effect; nearly all actives have a fitted effect of over 60% in size
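Using laser scanning cytometry, GFP-positive aggregates were counted after lysis of PC12 cells induced with 100 nM tebufenozide to express HTT exon 1 Q103–GFP. Compounds were tested in titration.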
RGS12 GoLoco inh = RGS12 GoLoco-Gai1 interaction inhibition. hit rate 0.44% among 230,000. Potency, µM (doses to about 61.6 µM), without a hit: at the top dose activity, negative = inhibition, most hits filed as inhibitors. Gai1:RGS12 GoLoco peptide FP, rhodamine, 10 min. P63096; active means well fitted inhibition curve with a large enough effect, not every such curve was filed as active; inactive means no such curve, though single readings can be large or run the other way; further: potency means the concentration at half of the fitted maximal effect; on the % scale 0 is the no-effect control and ±100 the full control effect; nearly all actives have a fitted effect of over 30% in size
HPGD block = blocks human HPGD enzyme activity | hit rate 4.3% among 150,000 | purified HPGD, NADH fluorescence kinetic, PGE2 substrate | Potency, µM, for the others: at the top dose activity change, negative = inhibition, usual class: inhibitors | P15428; further: potency means the concentration at half of the fitted maximal effect; on the % scale 0 is the no-effect control and ±100 the full control effect
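NADH formation kinetics: reaction with 30 uM PGE2 and 1 mM NAD+ (final), 20 nM enzyme, Tris-HCl pH 8 with Tween 20, after 15 min compound preincubation at room temperature. Fluorescence change, last versus first of five reads.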
ALDH1A1 inh = blocks purified human ALDH1A1 activity | P00352 | Purified ALDH1A1, NADH fluorescence, propionaldehyde substrate | Potency, µM (titrated, usually from 75.3 µM), for inactives: at the top dose activity, negative = inhibition, hits mostly inhibitors | hit rate 7.3% among 220,000;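 further: potency means the concentration at half of the fitted maximal effect; plate controls were no enzyme wells and a reference inhibitor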
Target sequence (P00352 whole entry, looked up): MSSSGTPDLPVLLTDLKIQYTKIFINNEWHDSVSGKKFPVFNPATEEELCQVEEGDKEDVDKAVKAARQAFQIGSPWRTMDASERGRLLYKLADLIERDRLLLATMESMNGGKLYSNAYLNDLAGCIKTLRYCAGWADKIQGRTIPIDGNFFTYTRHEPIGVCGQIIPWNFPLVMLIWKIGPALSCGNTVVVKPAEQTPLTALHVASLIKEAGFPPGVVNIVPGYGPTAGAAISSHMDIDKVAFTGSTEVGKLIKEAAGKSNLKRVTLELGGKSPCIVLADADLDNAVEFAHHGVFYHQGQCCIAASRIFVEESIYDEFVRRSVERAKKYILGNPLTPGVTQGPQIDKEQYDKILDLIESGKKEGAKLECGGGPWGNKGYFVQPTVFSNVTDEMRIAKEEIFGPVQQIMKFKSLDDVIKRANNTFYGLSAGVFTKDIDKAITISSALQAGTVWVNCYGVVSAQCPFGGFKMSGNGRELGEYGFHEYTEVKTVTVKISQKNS
HTT cytoprotect = protects HTT-Q103 PC12 cells, measured by ATP. PC12 HTT-Q103 induced, cytoprotection, ATP luminescence, 40 h. Potency, µM (titrated, usually from 56.4 µM), for inactives: cytoprotection (ATP increase), hits mostly activators. hit rate 0.14% among 230,000; active means well fitted curve in the direction sought with a large enough effect; inconclusive means small, poorly fitted or top-dose-only effect, or another doubt; inactive means no such curve, though single readings can be large; an effect the other way counts as inactive or inconclusive; further: potency means the concentration at half of the fitted maximal effect; % of control where 0% means no effect; nearly all actives have a fitted effect of over 45% in size
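Huntington model: PC12 line, ecdysone-inducible HTTQ103 exon1–GFP, tebufenozide 100 nM. Test articles in a dose series. Endpoint luminescence from cellular ATP.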
* marks the source's active call; other numbers are inactive results; ? = inconclusive; / = not tested or not shown; [ ] = remark or other dose. Unless noted, the call rests on the fitted dose curve; in most records, active means well fitted inhibition curve with a large enough effect (not every such curve was filed as active); inconclusive means small, poorly fitted or top-dose-only effect, or another doubt; inactive means no such curve, though single readings can be large or run the other way.

SMILES	PNC inhibitor	HTT aggregate	RGS12 GoLoco inh	HPGD block	ALDH1A1 inh	HTT cytoprotect
CC(C)c1ccc(NC(=S)NC2CCCCCC2)cc1	/	?	11%	/	-4%	-11%[10 µM]
O=C(O[C@H]1CN2CCC1CC2)N1CCc2ccccc2[C@@H]1c1ccccc1	/	-5%	/	/	/	1%
COC(CNC(=O)c1cccnc1)OC	/	14%[9.22 µM]	3%	/	3%	27%[10 µM]
O=C(c1cnccn1)N1CCC2(CC1)CN(c1ccccc1)C2	/	/	-9%	-1%	8%	-6%
Cc1cc(/C=C2/NC(=O)N(Cc3ccccc3F)C2=O)c(C)n1C(C)C	?	37%	7%	-26%	2µM*	-6%[10 µM]
O=C(c1csnn1)N1CCC2(CC1)CCN(c1ncccn1)CC2	/	/	2%	-11%	4%	-5%
O=C(/C=C\c1ccc(-c2ccccc2)o1)c1ccccc1	?	20%	33%	?	4µM*	33%[10 µM]
S=C(Nc1ccc2cn[nH]c2c1)Nc1ccc2cn[nH]c2c1	/	/	-5%[14.2 µM]	-3%	?	-1%[10 µM]
CCOC(=O)C1=C(N)OC2=C(C(=O)CC(C)(C)C2)C1c1cccnc1 (centres undefined)	?	6%	3%	1%	-1%	-9%
Cc1cc(F)ccc1NCc1ccccc1[N+](=O)[O-]	/	4%[9.22 µM]	6%	/	0.63µM*	-13%[10 µM]
CCNc1ncc2nc(-c3cc(F)cc(F)c3)c(=O)n(Cc3ccc(F)cc3)c2n1	/	/	6%	/	-14%	?
COC(=O)CN1C(=S)N(c2ccc(Cl)cc2)C(=O)C1CC(=O)Nc1ccc(Cl)cc1 (centres undefined)	41	-9%	20%	32µM*	-5%	-4%
O=C(c1ccccc1)c1ccc(N2CCNCC2)cc1	56	-6%	8%	-6%	28µM*	-14%
O=C(CSc1nnnn1C1CCCC1)Nc1ccc(F)cc1	42	-2%	3%	-4%	?	-1%
CCc1ccc(S(=O)(=O)/N=C2/C=C(Sc3ncn[nH]3)C(=O)c3ccccc32)cc1	-123*	3.5µM*	-26%	1.6µM*	5µM*	-80%[10 µM]
O=C(NCc1cccs1)c1nc2c(nnn2Cc2ccc(F)cc2)c(=O)[nH]1	-21	3%	4%	14µM*	-1%	14%[10 µM]
CC1CN(C(=O)c2cccc(C(=O)N3CC(C)OC(C)C3)c2)CC(C)O1 (centres undefined)	1	13%	6%	-9%	9%	-12%
C=CCOC(=O)[C@H](O)[C@@H](O)C(=O)OCC=C	/	/	3%	-3%	0%	?
Cc1ccccc1NC(=O)CC1SC(=O)N(c2ccccc2)C1=O (centres undefined)	4	26%	21%	?	16µM*	-13%
C/C(CCN1CCCCc2nc(C)c(C)cc21)=N\O[C@@H](C)CN1CCCc2nc(C)c(C)cc21	/	/	/	/	5%[13.5 µM]	17%[10 µM]
CCCNC1=C(N(C(C)=O)c2cccc(F)c2)C(=O)c2ccccc2C1=O	-90*	11µM*	18%	-4%	18%	-76%[10 µM]
COC(=O)c1ccc(NC(=O)CN2CCN(S(=O)(=O)c3cc(Cl)ccc3OC)CC2)cc1	-8	-2%	14%	-31%	2µM*	11%[10 µM]
CCOC(=O)CNC(=O)O[C@@H]1C(=O)c2cc(Br)ccc2O[C@H]1c1ccc2c(c1)OCO2	/	/	0%	-11%	10%	-23%
COc1ccc2c(c1)CN([C@H](C)[C@@H]1CC[C@@H]3[C@H]4CC[C@H]5C[C@@H](O)CC[C@@]5(C)[C@H]4CC[C@]31C)CO2	/	/	2%[14.2 µM]	-4%	?	-9%[10 µM]
COc1ccc(CNc2ncnc3cc(Cl)ccc23)cc1	/	14µM*	-12%	/	1%	-24%
